# In PubChem BioAssay AID1878 (Sanford-Burnham Center for Chemical Genomics, 2009):
# Out of some 1,000 compounds screened, about 200 (20%) were called active. No stated cut-off is given here; in the data, active means inhibition above about 55%; inactive means the rest. Not all results are given here. Entries with a potency or affinity are not part of this list.
# Biological target: Dual specificity protein phosphatase 3 (Homo sapiens) (UniProt P51452)
# Assay: VHR1 phosphatase inhibitors, biochemical (AID 1878)
# Conditions: recombinant VHR phosphatase, fluorogenic substrate; at 13.3 µM; stronger effect = higher value
# Sequence of Dual specificity protein phosphatase 3 (Homo sapiens) (P51452 whole entry, looked up): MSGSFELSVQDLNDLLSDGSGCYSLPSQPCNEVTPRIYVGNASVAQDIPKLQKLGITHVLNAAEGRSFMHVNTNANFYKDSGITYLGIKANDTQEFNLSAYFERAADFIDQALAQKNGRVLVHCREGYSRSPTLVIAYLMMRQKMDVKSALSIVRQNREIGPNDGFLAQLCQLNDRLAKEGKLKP
row,SMILES,inhibition
1,COc1cc(C(=O)OC2C[C@H]3CC[C@@H](C2)N3C)ccc1O (some centres undefined),-1.1% (inactive)
2,COc1ccc(O)c(CN2CCN(CCCc3ccccc3)C(CCO)C2)c1 (centres undefined),-8% (inactive)
3,O=C(N/N=C/c1cccnc1)c1cccc(NC(=O)c2ccc(Cl)cc2)c1,92.9% (active)
4,Cc1ccc2nc(N3CCN(C)CC3)c(C=O)c(=O)n2c1,2.4% (inactive)
5,CC(C)c1ccc(N2C(=NC(=O)C3CCCO3)SC3CS(=O)(=O)CC32)cc1 (centres undefined),11.9% (inactive)
6,CN(C)c1ccc(N=Cc2cccn2C)cc1,0.6% (inactive)
7,Cc1ccc(CNCc2ccco2)cc1,-2.3% (inactive)
8,CCN(CC)CCCNC(=O)c1cn(C)c2ccc(S(=O)(=O)N(C)C3CCCCC3)cc2c1=O,-8.9% (inactive)
9,Cc1c(C(=O)N2CCCCC2)c(S(=O)(=O)N2CCN(c3ccc(F)cc3)CC2)c(C)n1C,-7% (inactive)
10,COc1ccc(Cn2c(-c3ccc(C)cc3)nc3c(c(=O)c4ccccc4n3C)c2=O)cc1,85.9% (active)
11,CCc1c(C)nc2c(-c3ccccc3)c(-c3ccccc3)[nH]n2c1=O,1.4% (inactive)
12,COc1ccc(C2=NN(C(=O)CCCC(=O)O)C(c3cn(-c4ccccc4)nc3-c3ccccc3)C2)cc1 (centres undefined),91.6% (active)
13,CCOC(=O)C1(Cc2cccc(Cl)c2)CCCN(C(=O)c2cc(CC)on2)C1 (centres undefined),-6.6% (inactive)
14,COc1ccc(C(=O)C2CCCN(C(=O)c3cccc(N(C)C)c3)C2)cc1OC (centres undefined),16.4% (inactive)
15,CCOc1ccccc1OCCN1CCCC1,-12.9% (inactive)
16,O=C(c1cccc([N+](=O)[O-])c1)c1ccc2c(c1)C(=O)N(c1c[nH]c(=O)[nH]c1=O)C2=O,-0.9% (inactive)
17,CC(Oc1ccc2ccc(=O)oc2c1)C(=O)NC1CC(C)(C)NC(C)(C)C1 (centres undefined),-2.5% (inactive)
18,COc1ccc(C(=O)N(C)CCCC2CCCC2)cc1OC1CCN(C(C)C)CC1,-11.7% (inactive)
19,O=C(O)C1Nc2c(O)cc(Cl)c([N+](=O)[O-])c2C2C=CCC12 (centres undefined),92.7% (active)
20,COCCCNC(=O)c1ccc(CS(=O)(=O)c2ccccc2OC)o1,-5.7% (inactive)

row,SMILES,inhibition
1,COC(=O)c1ccc(COc2ccc(F)cc2)o1,27.9% (inactive)
2,COc1ccc(OC)c(N/C(N)=N/c2nc(C)cc(C)n2)c1,-19.2% (inactive)
3,C=CCC(=O)NC1CC(C)(C)Cc2c1cnn2-c1ccc(C)cc1 (centres undefined),-12.1% (inactive)
4,O/N=C/c1ccc2cccc(OCc3ccccc3)c2n1,-5.4% (inactive)
5,CCC(C)(C)NC(=O)CN(C(=O)CCC(=O)Nc1nccs1)c1ccc2c(c1)OCCO2,1.8% (inactive)
6,C/C=C/c1ccc(OCC(O)CNCCc2ccc(OC)cc2)c(OC)c1 (centres undefined),11.7% (inactive)
7,O=C1COc2ccc(S(=O)(=O)N3CCC(C(=O)NCc4ccc(F)cc4)CC3)cc2N1,-1.8% (inactive)
8,CC(c1ccccc1)N1CCn2c(nc3cc(NC(=O)NC4CCCCC4)ccc32)C1 (centres undefined),-21.4% (inactive)
9,CS(=O)(=O)NN1C(=O)c2ccccc2NC1c1ccccc1F (centres undefined),-7.9% (inactive)
10,O=C(O)CCN1C(=O)/C(=C2\C(=O)N(Cc3ccc(F)cc3)c3ccccc32)SC1=S,92.9% (active)
11,COc1cc(CN2CCN(CC3CC3)CC2CCO)cc(OC)c1 (centres undefined),-3.6% (inactive)
12,COc1cccc(CNc2cc(C)ccn2)c1O,-6.7% (inactive)
13,CCOc1cc(/C=C(\C#N)C(=O)Nc2ccccc2C(=O)O)ccc1OC(=O)c1ccc(C)cc1,87.8% (active)
14,CC1CCCCN1CC(O)COc1ccc(OCC(O)CN2CCCCC2C)cc1 (centres undefined),-5.3% (inactive)
15,Cc1cc(O)c(C=Nc2ccc(N3CCOCC3)cc2)c(C)c1Cl,0.1% (inactive)
16,COc1ccc(OC)c(-c2csc(NC(=O)Cc3ccc(F)cc3)n2)c1,0.5% (inactive)
17,CCCCN(CCCC)CCNC(=O)CN1C(=O)COc2ccc(S(=O)(=O)N3CCOCC3)cc21,-18% (inactive)
18,NC(=O)c1cc2ccccc2o/c1=N\NC(=O)c1ccccc1O,98.4% (active)
19,CN1CCN(CCNC(=O)Cn2c(=O)c3cccn3c3ccc(F)cc32)CC1,-1% (inactive)
20,Fc1cc(F)nc(NCc2ccccc2)n1,8.1% (inactive)

row,SMILES,inhibition
1,CC(=O)OC1CC2(C)/C(=N\O)CCC2C2CCc3cc(O)ccc3C12 (centres undefined),-5.1% (inactive)
2,Cc1ccc(NC(=O)Nc2nnc(-c3ccncc3)s2)cc1C,94.2% (active)
3,O=c1[nH]c(NCCO)nnc1Cc1ccccc1,-18.8% (inactive)
4,CCCCNC(=O)c1cn(C)c2ccc(S(=O)(=O)N3CCCC3)cc2c1=O,-4% (inactive)
5,CC(=O)Nc1ccc(N2C(=O)CSC2c2cccc(Br)c2)cc1 (centres undefined),1.4% (inactive)
6,CC1=C(C(=O)OCc2ccccc2)C(c2ccc([N+](=O)[O-])cc2)NC(=O)N1C (centres undefined),2.8% (inactive)
7,O=C(CN1C(=O)S/C(=C\c2ccc(-c3cc(C(=O)O)ccc3Cl)o2)C1=O)Nc1ccc2c(c1)OCO2,91.9% (active)
8,Cc1cc(C)c(S(=O)(=O)c2cccc(Br)c2C)c(=O)[nH]1,9.5% (inactive)
9,CN(CCCNC(=O)c1ccccc1F)CCCNC(=O)c1ccccc1F,15.1% (inactive)
10,CCCCN(Cc1ccco1)C(=O)C1CCCN(c2ncnc3c2nc2n3CCCCC2)C1 (centres undefined),-4.3% (inactive)
11,Cc1ccc(OCC(=O)Nc2ccc(C(N)=O)cc2)cc1,19.4% (inactive)
12,NS(=O)(=O)c1ccc(NC(=S)NC2CCCCCC2)cc1,56.7% (active)
13,Cc1ccc(NC(=S)c2ccc3ccccc3n2)c(C)c1,5.5% (inactive)
14,CSCC(C)N1CCC(N2CCC(C(=O)NCc3ccccn3)CC2)CC1 (centres undefined),-9.9% (inactive)
15,COCCn1c(SCC(=O)Nc2cccc(C)n2)nnc1-c1ccco1,3.1% (inactive)
16,Cc1ccc(-c2nc3ccccc3s2)cc1NC(=O)c1cc(-n2cnnc2)ccc1Cl,63.4% (active)
17,O=C(CSc1nnc(-c2ccccc2)o1)c1ccc2c(c1)OCCO2,-8.7% (inactive)
18,COc1ccc(OC)c2c(C)cc(C)nc12,-3.6% (inactive)
19,COC(=O)c1cc(S(=O)(=O)NCCN2CCN(c3ccccc3F)CC2)c[nH]1,17.5% (inactive)
